Experimental data reported in PMC9911399, “Two distinct binding modes provide the RNA-binding protein RbFox with extraordinary sequence specificity”.
Numbering of substitutions follows the chain as printed; changes in the protein carry UniProt numbers. Over roughly 16,000 sequences, “ka relative to ugcaugu” has its median near 0.0091; the highest 2% begin near 0.032. The entries come from a sample that favours the highest values as a whole.

T1: RBFOX1 RRM (Homo sapiens, UniProt Q9NWB1 109-208)
T1 sequence: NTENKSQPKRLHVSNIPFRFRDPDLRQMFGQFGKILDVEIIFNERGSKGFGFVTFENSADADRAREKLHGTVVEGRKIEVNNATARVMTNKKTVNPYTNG

B1: AGUCCCC (DNA:RNA)
RNA: GGGAGACCGGAAUUCAGAUUGUCCAGUCCCCUUAAAUCCCGUCGUAGCCACCA
DNA 1: CAATCTGAATTCCGGTCTCCC
DNA 2: TGGTGGCTACGACGGGATT
B2: CUUCGCU (DNA:RNA)
RNA: B1 RNA with A25C, G26U, C29G, C31U
DNA 1: CAATCTGAATTCCGGTCTCCC
DNA 2: TGGTGGCTACGACGGGATT
B3: GCGUUAG (DNA:RNA)
RNA: GGGAGACCGGAAUUCAGAUUGUCCGCGUUAGUUAAAUCCCGUCGUAGCCACCA
DNA 1: CAATCTGAATTCCGGTCTCCC
DNA 2: TGGTGGCTACGACGGGATT
B4: CUUGGGA (DNA:RNA)
RNA: B1 RNA with A25C, G26U, C28G, C29G, C30G, C31A
DNA 1: CAATCTGAATTCCGGTCTCCC
DNA 2: TGGTGGCTACGACGGGATT
B5: UCCUUGC (DNA:RNA)
RNA: B3 RNA with G25U, G27C, A30G, G31C
DNA 1: CAATCTGAATTCCGGTCTCCC
DNA 2: TGGTGGCTACGACGGGATT
B6: GUGCUAG (DNA:RNA)
RNA: B3 RNA with C26U, U28C
DNA 1: CAATCTGAATTCCGGTCTCCC
DNA 2: TGGTGGCTACGACGGGATT
B7: UUGUUAG (DNA:RNA)
RNA: B3 RNA with G25U, C26U
DNA 1: CAATCTGAATTCCGGTCTCCC
DNA 2: TGGTGGCTACGACGGGATT
B8: CCCCUGC (DNA:RNA)
RNA: B1 RNA with A25C, G26C, U27C, C29U, C30G
DNA 1: CAATCTGAATTCCGGTCTCCC
DNA 2: TGGTGGCTACGACGGGATT
B9: CUGCUUG (DNA:RNA)
RNA: B3 RNA with G25C, C26U, U28C, A30U
DNA 1: CAATCTGAATTCCGGTCTCCC
DNA 2: TGGTGGCTACGACGGGATT
B10: UGCUUUG (DNA:RNA)
RNA: B3 RNA with G25U, C26G, G27C, A30U
DNA 1: CAATCTGAATTCCGGTCTCCC
DNA 2: TGGTGGCTACGACGGGATT
B11: UUGUUGC (DNA:RNA)
RNA: B3 RNA with G25U, C26U, A30G, G31C
DNA 1: CAATCTGAATTCCGGTCTCCC
DNA 2: TGGTGGCTACGACGGGATT
B12: UUGCUAG (DNA:RNA)
RNA: B3 RNA with G25U, C26U, U28C
DNA 1: CAATCTGAATTCCGGTCTCCC
DNA 2: TGGTGGCTACGACGGGATT
B13: UGCUGCU (DNA:RNA)
RNA: B1 RNA with A25U, U27C, C28U, C29G, C31U
DNA 1: CAATCTGAATTCCGGTCTCCC
DNA 2: TGGTGGCTACGACGGGATT
B14: CUGCUGC (DNA:RNA)
RNA: B1 RNA with A25C, G26U, U27G, C29U, C30G
DNA 1: CAATCTGAATTCCGGTCTCCC
DNA 2: TGGTGGCTACGACGGGATT
B15: UUGCUUG (DNA:RNA)
RNA: B3 RNA with G25U, C26U, U28C, A30U
DNA 1: CAATCTGAATTCCGGTCTCCC
DNA 2: TGGTGGCTACGACGGGATT
B16: UGCUUUU (DNA:RNA)
RNA: B3 RNA with G25U, C26G, G27C, A30U, G31U
DNA 1: CAATCTGAATTCCGGTCTCCC
DNA 2: TGGTGGCTACGACGGGATT
B17: GACGAUG (DNA:RNA)
RNA: B3 RNA with C26A, G27C, U28G, U29A, A30U
DNA 1: CAATCTGAATTCCGGTCTCCC
DNA 2: TGGTGGCTACGACGGGATT
B18: AAAUAUU (DNA:RNA)
RNA: B1 RNA with G26A, U27A, C28U, C29A, C30U, C31U
DNA 1: CAATCTGAATTCCGGTCTCCC
DNA 2: TGGTGGCTACGACGGGATT
B19: CUUGAAA (DNA:RNA)
RNA: B1 RNA with A25C, G26U, C28G, C29A, C30A, C31A
DNA 1: CAATCTGAATTCCGGTCTCCC
DNA 2: TGGTGGCTACGACGGGATT
B20: CGUUCGG (DNA:RNA)
RNA: B1 RNA with A25C, C28U, C30G, C31G
DNA 1: CAATCTGAATTCCGGTCTCCC
DNA 2: TGGTGGCTACGACGGGATT

Each binder was assayed against T1, RBFOX1 RRM (assay: EMSA; HiTS-Eq, 1 nM pool, 10 min; buffer printed only for the single-RNA assays: 10 mM Tris pH 7.5, 150 mM NaCl, 3.4 mM EDTA, 0.001% NP-40, 30 C). Details: tags: His6 N-terminal (pET28a); label: 5' 32P.
How it was run: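 Purified RbFox RRM, wild type or mutant, was incubated for 10 min in 50 µL with 1 nM of a 5′-radiolabelled RNA pool carrying 7 randomized nucleotides, whose flanks were annealed to DNA oligonucleotides, over a series of increasing protein concentrations. Unbound RNA was resolved on 8% native PAGE, cut out, reverse-transcribed, barcoded by PCR and sequenced on an Illumina HiSeq 2500. Relative association constants were derived from changes in read counts for each RNA species versus the control reaction and normalised to the cognate motif.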
For B1, the binding signal was 0.0101 KA relative to UGCAUGU. In the case of B2, the binding signal is reported as 0.0136 KA relative to UGCAUGU. For B3, the binding signal was 0.0109 KA relative to UGCAUGU. B4 was tested, and the binding signal was 0.00252 KA relative to UGCAUGU. With B5 the binding signal was 0.0155 KA relative to UGCAUGU. With B6 the binding signal was 0.0307 KA relative to UGCAUGU. For B7, the binding signal was 0.0257 KA relative to UGCAUGU. With B8 the binding signal was 0.00603 KA relative to UGCAUGU. In the case of B9, the binding signal is reported as 0.0459 KA relative to UGCAUGU. With B10 the binding signal was 0.0377 KA relative to UGCAUGU. B11 was tested, and the binding signal was 0.0249 KA relative to UGCAUGU. B12 was tested, and the binding signal was 0.0399 KA relative to UGCAUGU. For B13, the binding signal was 0.0249 KA relative to UGCAUGU. B14 was tested, and the binding signal was 0.0217 KA relative to UGCAUGU. B15 was tested, and the binding signal was 0.0749 KA relative to UGCAUGU. For B16, the binding signal was 0.0211 KA relative to UGCAUGU. For B17, the binding signal was 0.0266 KA relative to UGCAUGU. With B18 the binding signal was 0.00092 KA relative to UGCAUGU. With B19 the binding signal was 0.00785 KA relative to UGCAUGU. In the case of B20, the binding signal is reported as 0.0132 KA relative to UGCAUGU.
